Screening results as filed in PubChem BioAssay.
Rows were chosen to be rich in hits. Some 3.4% of all compounds tested hit in one or more screens of this group.
Luciferase inh: qHTS Assay for Inhibitors of Firefly Luciferase | hit rate 2.2% among 72,000 | Luciferin 4-monooxygenase (Photinus pyralis), P08659 | purified firefly luciferase, luminescence, 8 min | Potency, µM (top dose mostly 57.1 µM), for inactives: at the highest dose activity change, negative = inhibition, usual class: inhibitors; further: on the % scale 0 is the no-effect control and ±100 the full control effect; nearly all actives have a fitted effect of over 40% in size
Target sequence (P08659 whole entry, looked up): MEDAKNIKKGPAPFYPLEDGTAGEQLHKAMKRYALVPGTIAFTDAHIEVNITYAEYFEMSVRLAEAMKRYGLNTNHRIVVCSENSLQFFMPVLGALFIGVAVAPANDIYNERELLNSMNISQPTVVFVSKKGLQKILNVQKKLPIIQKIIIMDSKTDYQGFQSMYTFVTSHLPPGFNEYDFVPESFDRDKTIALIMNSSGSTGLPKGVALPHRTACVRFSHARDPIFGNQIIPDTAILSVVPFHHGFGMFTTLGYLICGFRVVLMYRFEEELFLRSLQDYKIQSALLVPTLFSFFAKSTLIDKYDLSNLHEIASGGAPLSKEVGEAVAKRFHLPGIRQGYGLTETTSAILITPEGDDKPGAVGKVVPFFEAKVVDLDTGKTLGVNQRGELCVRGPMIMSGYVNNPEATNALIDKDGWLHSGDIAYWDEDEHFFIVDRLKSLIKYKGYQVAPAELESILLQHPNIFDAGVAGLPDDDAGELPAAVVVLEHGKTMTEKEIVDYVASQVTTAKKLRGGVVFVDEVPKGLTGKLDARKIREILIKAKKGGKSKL
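Firefly luciferase (PKLight detection mix) with 10 uM ATP in pH 7.2 imidazole buffer (KCl, MgCl2, Tween 20, BSA). Compounds tested across a concentration series (qHTS). Luminescence read after 8 min at ambient temperature.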
Tau fil binding: qHTS Assay for Tau Filament Binding | Potency, µM (top dose mostly 57.1 µM), without a hit: top-dose activity change, negative = inhibition | hit rate 2% among 71,000 | AID 596, 2007 | recombinant tau filaments, thioflavin S fluorescence, 15 h; filaments grown with octadecylsulfate alongside compound | Microtubule-associated protein tau (Homo sapiens), P10636;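 further: on the % scale 0 is the no-effect control and ±100 the full control effect; actives lower thioflavin S fluorescence by blocking filaments or displacing dye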
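Read-out: ThS fluorescence, 450 nm excitation/510 nm emission; lower signal marks blocked filament formation or displaced dye. Tau at 1 uM with 30 uM ODS, 10 uM ThS, 5 mM DTT, 100 mM NaCl, 10 mM HEPES pH 7.4; 15 h, 37 C.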
p53ts 39C tox: qHTS Screen for Compounds that Selectively Target Cancer Cells with p53 Mutations: Cytotoxicity of p53ts Cells at the Nonpermissive Temperature | H1299-p53A138V viability at 39C, ATP luminescence, 24 h | Potency, µM (doses to about 46.1 µM), inactives show at the top dose activity change, negative = cell killing, usual class: cytotoxic | hit rate 1.5% among 130,000 | AID 902, 2007; further: on the % scale 0 is the no-effect control and ±100 the full control effect; nearly all actives have a fitted effect of over 55% in size
p53ts 32C kill: qHTS Screen for Compounds that Selectively Target Cancer Cells with p53 Mutations: Cytotoxicity of p53ts Cells at the Permissive Temperature; H1299-p53A138V at 32C, ATP luminescence viability, 24 h; Potency, µM (doses to about 46.1 µM), inactives show at the top dose activity change, negative = cytotoxicity, actives largely listed as cytotoxic; hit rate 0.93% among 130,000;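 further: 0% = DMSO and -100% = full killing by reference compound; nearly all actives have a fitted effect of over 55% in size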
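Viability by ATPlite luminescence after 24 h compound treatment (up to 46 uM) at the permissive 32C. Cells are H1299 carrying p53 A138V. Scale runs from DMSO basal to 100 uM tamoxifen as full kill; AC50 from Hill fits.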
Peg3 imprint: qHTS Assay for Compounds that Induce Erasure of Genomic Imprints; Potency, µM (titrated, usually from 60.7 µM), for inactives: at the highest dose activity change, positive = activation, most hits filed as activators; hit rate 0.02% among 110,000; mouse ES Peg3-LacZ reporter, beta-gal luminescence, 40 h
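Gelatin-coated wells received 300 freshly trypsinized female ES cells with a Peg3LacZ-Neo reporter on the maternal allele, then incubated 40 hours at 37C. BetaGlo was added for 5 minutes at room temperature before a single luminescence read.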
Starred values were filed as active, the others as inactive; [ ] = another dose, or the depositor's remark. The call rests on the fitted dose curve; in most records, active means well fitted curve in the direction sought with a large enough effect; inconclusive means small, poorly fitted or top-dose-only effect, or another doubt; inactive means no such curve, though single readings can be large; an effect the other way counts as inactive or inconclusive. Potency means the concentration at half of the fitted maximal effect.

COc1ccccc1OCc1nc2ccccc2[nH]1 was read as Luciferase inh inconclusive, Tau fil binding -12%, p53ts 39C tox -27%, p53ts 32C kill -28% and Peg3 imprint -60%.
Cc1ccc(CSc2nnc3[nH]c(=O)cc(C)n23)cc1 was read as p53ts 39C tox 9%, p53ts 32C kill 13% and Peg3 imprint 8%[10.9 µM].
`Cc1cccc(C)c1NC(=O)Cn1cc(C(=O)c2ccco2)c2ccccc21` gave p53ts 39C tox inconclusive, p53ts 32C kill -16% and Peg3 imprint -10%[10.9 µM].
`COCCn1c(C)cc(C(=O)COC(=O)c2n[nH]c3ccccc23)c1C` gave Luciferase inh 1.3µM*, Tau fil binding 38%, p53ts 39C tox 2µM*, p53ts 32C kill 1µM* and Peg3 imprint -87%.
`Cc1ccc2nc(Cl)c3cc(C(=O)NCCCN(C)Cc4ccccc4)sc3c2c1` gave p53ts 39C tox 13µM*, p53ts 32C kill inconclusive and Peg3 imprint -9%[10.9 µM].
Screening Cc1cc(NC(=O)c2ccccc2)sc1C returned Luciferase inh 13µM*, Tau fil binding -10%, p53ts 39C tox inconclusive, p53ts 32C kill inconclusive and Peg3 imprint -86%.
Screening O=C(Nc1ccc2nsnc2c1)c1ccc2c(c1)OCO2 returned Luciferase inh 3.2µM*, Tau fil binding -6%, p53ts 39C tox inconclusive, p53ts 32C kill inconclusive and Peg3 imprint -74%.
Screening COc1ccccc1CN1CCC2(CC1)CCN(C(=O)c1cccc(F)c1)CC2 returned Luciferase inh 0%[11.4 µM], Tau fil binding 16%, p53ts 39C tox 7% and p53ts 32C kill -12%.
O=C(Cc1ccc(Cl)cc1)Nc1ccc2oc(-c3ccc(F)cc3)nc2c1 was read as p53ts 39C tox -5%, p53ts 32C kill -12% and Peg3 imprint -11%[10.9 µM].
COc1cc(-c2nc(-c3ccccn3)no2)cc(OC)c1OC was read as Luciferase inh -25%, Tau fil binding 8%[11.4 µM], p53ts 39C tox -21%, p53ts 32C kill -24% and Peg3 imprint -23%.
Screening CN(C)c1ccc(-c2nc(-c3cccs3)c(-c3cccs3)[nH]2)cc1 returned p53ts 39C tox inconclusive, p53ts 32C kill 13% and Peg3 imprint -16%[10.9 µM].
For CCOc1ccc2nc(C)cc(Nc3ccccc3OCC)c2c1 the results were p53ts 39C tox 7.9µM*, p53ts 32C kill -30% and Peg3 imprint -18%[10.9 µM].
Cc1c(Cl)cccc1NC(=O)c1cc(-c2cccc(Cl)c2)on1 was read as p53ts 39C tox 41%, p53ts 32C kill 13% and Peg3 imprint 15%[10.9 µM].
`CN(C)c1ccc(-c2noc(-c3ccccc3O)n2)cc1` gave Luciferase inh 1µM*, Tau fil binding -13%, p53ts 39C tox inconclusive, p53ts 32C kill inconclusive and Peg3 imprint -35%.
For CCOc1ccc(/C=C/C(=O)c2cccs2)cc1 the results were p53ts 39C tox -12%, p53ts 32C kill 25µM* and Peg3 imprint -45%.
For CCCn1c(CN2CCN(c3ccc(OC)cc3)CC2)nc2c1c(=O)[nH]c(=O)n2C the results were p53ts 39C tox 30%, p53ts 32C kill 11% and Peg3 imprint -14%[10.9 µM].
`CC(C)NC(=O)c1cc2ccccc2o1` gave p53ts 39C tox 13% and p53ts 32C kill -13%.
Screening Cc1cc(C)n(-c2ccc(C(=O)Nc3sccc3C(N)=O)cc2)n1 returned Luciferase inh -29%, Tau fil binding -24%, p53ts 39C tox inconclusive, p53ts 32C kill inconclusive and Peg3 imprint -51%.
Screening CCCCCCNC(=O)C(C#N)c1nc2ccccc2nc1N1CCOCC1 (configuration not stated) returned Luciferase inh 1%, Tau fil binding 4µM*, p53ts 39C tox 0%, p53ts 32C kill 4% and Peg3 imprint -6%.
`Cc1cc(C)c2c(N)c(C(=O)Nc3ncc(C)s3)sc2n1` gave p53ts 39C tox 0.79µM* and p53ts 32C kill 1µM*.
For COc1ccccc1N1CCN(CC(O)COc2ccc(C)cc2C(C)(C)C)CC1 (configuration not stated) the results were p53ts 39C tox 25µM*, p53ts 32C kill -24% and Peg3 imprint -13%[10.9 µM].
Cc1ccccc1CCNC(=O)c1ccc2c(c1)nc1n2CCC(C)C1 (configuration not stated) was read as p53ts 39C tox 13µM*, p53ts 32C kill 13µM* and Peg3 imprint -2%[10.9 µM].
For O=C(Nc1ccccc1N1CCN(C(=O)c2ccc(Cl)cc2)CC1)c1cccnc1 the results were Luciferase inh 2%, Tau fil binding -10%, p53ts 39C tox 8%, p53ts 32C kill 3% and Peg3 imprint -16%.
`CC(Oc1ccc(Br)cc1)C(=O)NCc1cccnc1` (configuration not stated) gave p53ts 39C tox 0% and p53ts 32C kill 1%.
`O=C(Nc1ccc2c(c1)OCCO2)NC1CCCCC1` gave Luciferase inh 7.9µM*, Tau fil binding -4%[11.4 µM], p53ts 39C tox 10µM*, p53ts 32C kill 7.9µM* and Peg3 imprint -61%.
`Cc1ccc(CS(=O)(=O)c2ncc(Cl)c(C(=O)Nc3nnc(C(C)C)s3)n2)cc1` gave p53ts 39C tox 5µM*, p53ts 32C kill 13µM* and Peg3 imprint -31%[10.9 µM].
For COc1cccc(Cn2c(=O)c(-c3ccc(F)cc3)nc3cncnc32)c1 the results were Luciferase inh 0%[11.4 µM], Tau fil binding inconclusive, p53ts 39C tox -21%, p53ts 32C kill -27% and Peg3 imprint -2%.
`COc1cccc(OCc2nc3ccccc3[nH]2)c1` gave Luciferase inh 13µM*, Tau fil binding -12%, p53ts 39C tox inconclusive, p53ts 32C kill 16µM* and Peg3 imprint -86%.
COc1cc(C2Nc3cccc4cccc(c34)N2)cc(OC)c1O was read as Luciferase inh -13%, Tau fil binding 4µM*, p53ts 39C tox -26%, p53ts 32C kill -30% and Peg3 imprint -3%.
For CCNC(=O)c1c(NC(=O)c2nc(S(=O)(=O)CC)ncc2Cl)sc2c1CCCC2 the results were p53ts 39C tox 3.2µM*, p53ts 32C kill inconclusive and Peg3 imprint -39%[10.9 µM].
For COc1ccc(CCNc2oc(/C=C/c3cc(OC)c(OC)c(OC)c3)nc2C#N)cc1OC the results were p53ts 39C tox -6%, p53ts 32C kill -2% and Peg3 imprint -3%[10.9 µM].
